Experimental data: PubChem BioAssay (NCI)
This is part of a sample that, as a whole, favours compounds with a hit. Of some 79,000 tested, about 15% had one in any assay. Calls of active or inactive are those of the source. Cut-off read from the data, not from the text of the source: active = growth inhibition above about 70%; inactive = the rest.

Key:
[1] = NCI Yeast Anticancer Drug Screen. Data for the rad52 strain (AID 147);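 note: 0% = growth of vehicle-treated control cultures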; conditions: S. cerevisiae rad52 mutant growth inhibition, stronger effect = higher value
In short: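 Compounds are applied to a genetically defined yeast strain lacking normal DNA damage repair, and inhibition of growth is expressed relative to cultures given vehicle only.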

[2] = NCI Yeast Anticancer Drug Screen. Data for the wt1 strain (AID 149);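 note: 0% = growth of vehicle-treated wt1 cultures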; conditions: S. cerevisiae wt1 strain (SPY 50644) growth inhibition, stronger effect = higher value
In short: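 Each compound is tested on wt1 yeast and the loss of growth versus vehicle gives the inhibition value.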

[3] = NCI Yeast Anticancer Drug Screen. Data for the rad50EPP+ strain (AID 151);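 note: 0% = growth of vehicle-treated control cultures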; conditions: S. cerevisiae rad50 mutant strain, stronger effect = higher value
In short: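 Compounds were applied to the rad50EPP+ yeast strain, which bears a defined DNA repair alteration, and growth inhibition was determined relative to vehicle-treated cultures.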

[4] = NCI Yeast Anticancer Drug Screen. Data for the mgt1 strain (AID 153); conditions: S. cerevisiae mgt1 mutant growth inhibition, stronger effect = higher value
In short: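 Strain: mgt1 yeast, one of a set carrying defined DNA damage repair or cell cycle control alterations. Compound-treated growth compared with vehicle.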

[5] = NCI Yeast Anticancer Drug Screen. Data for the rad50 strain (AID 155);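 note: 0% = growth of vehicle-only cultures of the same strain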; conditions: S. cerevisiae rad50 strain growth inhibition, stronger effect = higher value
In short: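 Vehicle-treated cultures provide the reference for the growth inhibition reported for compound-exposed, repair-deficient yeast.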

[6] = NCI Yeast Anticancer Drug Screen. Data for the mec2-1 strain (AID 157); conditions: S. cerevisiae mec2-1 strain, stronger effect = higher value
In short: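 Strain: mec2-1 (DNA repair/cell cycle alteration). Compound exposure, then growth measured; inhibition expressed relative to vehicle.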

[7] = NCI Yeast Anticancer Drug Screen. Data for the rad14 strain (AID 159);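 note: 0% = growth of vehicle-treated control cultures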; conditions: S. cerevisiae rad14 strain growth inhibition, stronger effect = higher value
In short: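 Inhibition of growth is reported for a repair-deficient yeast mutant following compound treatment, calculated relative to cultures that received vehicle.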

[8] = NCI Yeast Anticancer Drug Screen. Data for the sgs1 mgt1 strain (AID 161);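 note: 0% = growth of cultures given vehicle only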; conditions: S. cerevisiae sgs1 mgt1 strain, stronger effect = higher value
In short: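 Mutant yeast exposed to compound; growth scored against vehicle-only wells.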

[9] = NCI Yeast Anticancer Drug Screen. Data for the CLN2oe strain (AID 163);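 note: 0% = growth of vehicle-only control cultures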; conditions: S. cerevisiae CLN2oe strain, stronger effect = higher value
In short: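 Growth of a genetically modified yeast strain is measured after compound exposure and compared with cultures given vehicle alone.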

[10] = NCI Yeast Anticancer Drug Screen. Data for the cln2 rad14 strain (AID 165);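 note: 0% = growth equal to vehicle treated cultures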; conditions: S. cerevisiae cln2 rad14 strain, stronger effect = higher value
In short: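 Compounds are applied to the cln2 rad14 yeast strain, and growth is then compared with that of vehicle-treated cultures to give inhibition.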

[11] = NCI Yeast Anticancer Drug Screen. Data for the bub3 strain (AID 167); conditions: S. cerevisiae bub3 mutant strain, stronger effect = higher value
In short: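 Mutant yeast screening strain plus compound; vehicle-treated cultures serve as the 0% inhibition reference.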

[12] = NCI Yeast Anticancer Drug Screen. Data for the wt2 strain (AID 169); conditions: S. cerevisiae wt2 strain growth inhibition, stronger effect = higher value
In short: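 This strain belongs to a panel of yeast strains with defined genetic alterations in DNA damage repair or cell cycle control. Compounds are applied, and growth inhibition is measured against vehicle-treated cultures.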

[13] = NCI Yeast Anticancer Drug Screen. Data for the sgs1 strain (AID 173);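 note: 0% = growth of vehicle-only control cultures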; conditions: S. cerevisiae sgs1 mutant, stronger effect = higher value
In short: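 Growth of a yeast strain bearing a defined genetic alteration is measured after compound treatment. Inhibition is expressed relative to vehicle-only controls.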

[14] = NCI Yeast Anticancer Drug Screen. Data for the mlh1 rad18 strain (AID 175); conditions: S. cerevisiae mlh1 rad18 strain growth inhibition, stronger effect = higher value
In short: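 Read-out is yeast growth inhibition, calculated against vehicle-only controls. The compound was applied to a strain engineered with DNA damage repair alterations.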

[15] = NCI Yeast Anticancer Drug Screen. Data for the rad18 strain (AID 177); conditions: S. cerevisiae rad18 mutant growth inhibition, stronger effect = higher value
In short: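 Growth of the mutant yeast strain after compound exposure, normalised to vehicle-only cultures.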

[16] = at 5.0 µM (retest, dose inferred, filed as 0.5)
[17] = at 50.0 µM (retest, dose inferred, filed as 5.0)

Measured: growth inhibition

O=C1C2C=CC1C1C(=O)OC(=O)C21 (stereo not drawn)
active: [5]; [17] 77% | [5]; at 50.0 µM 83.2% | [6]; at 50.0 µM 90.8% | [8]; at 50.0 µM 89.2% | [10]; at 50.0 µM 91.8% | [11]; at 50.0 µM 89.8% | [14]; at 50.0 µM 82.9%
inactive: [1]; at 1.2 µM -18% | [1]; at 3.7 µM -15% | [1]; at 11.0 µM -8% | [1]; at 33.0 µM -14% | [1]; at 100.0 µM -24% | [2]; at 1.2 µM -50% | [2]; at 3.7 µM -45% | [2]; at 11.0 µM -45% | [2]; at 33.0 µM -52% | [2]; at 100.0 µM -51% | [3]; at 1.2 µM -17% | [3]; at 3.7 µM -21% | [3]; at 11.0 µM -20% | [3]; at 33.0 µM -11% | [3]; at 100.0 µM -45% | [4]; at 1.2 µM -29% | [4]; at 3.7 µM -13% | [4]; at 11.0 µM -6% | [4]; at 33.0 µM -17% | [4]; at 100.0 µM -28% | [5]; at 1.2 µM -3% | [5]; at 3.7 µM -2% | [5]; [16] 49% | [5]; at 11.0 µM 16% | [5]; at 33.0 µM 13% | [5]; at 100.0 µM -2% | [6]; at 1.2 µM -54% | [6]; at 3.7 µM -52% | [6]; [16] 48% | [6]; at 11.0 µM -44% | [6]; at 33.0 µM -51% | [6]; [17] 58% | [6]; at 100.0 µM -45% | [7]; at 1.2 µM -57% | [7]; at 3.7 µM -44% | [7]; at 11.0 µM -48% | [7]; at 33.0 µM -48% | [7]; at 100.0 µM -43% | [8]; [16] 1% | [8]; [17] -6% | [9]; at 1.2 µM -8% | [9]; at 3.7 µM -6% | [9]; at 11.0 µM -24% | [9]; at 33.0 µM -27% | [9]; at 100.0 µM -25% | [10]; [16] 61% | [10]; [17] 25% | [11]; at 1.2 µM -19% | [11]; at 3.7 µM -10% | [11]; [16] 33% | [11]; at 11.0 µM -22% | [11]; at 33.0 µM -7% | [11]; [17] 14% | [11]; at 100.0 µM -23% | [12]; at 1.2 µM -25% | [12]; at 3.7 µM -9% | [12]; at 11.0 µM -35% | [12]; at 33.0 µM -32% | [12]; at 100.0 µM -34% | [13]; at 1.2 µM -28% | [13]; at 3.7 µM -31% | [13]; at 11.0 µM -34% | [13]; at 33.0 µM -20% | [13]; at 100.0 µM -39% | [14]; [16] 53% | [14]; [17] 41% | [15]; at 1.2 µM -23% | [15]; at 3.7 µM -2% | [15]; at 11.0 µM 3% | [15]; at 33.0 µM -28% | [15]; at 100.0 µM -10%
